In PubChem BioAssay:
Calls of active or inactive are those of the source.

Columns and labels:
Albumin (Bos taurus) = Albumin (Bos taurus) (UniProt P02769); assay: compounds binding labelled BSA control protein – biochemical, small-molecule microarray, Alexa647 label, 635/667 nm fluorescence, artefact control for SMM control protein annotation, profiling panel (AID 1118); conditions: BSA-A647 binding, fluorescence 635 nm, higher = more signal;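 note: score merges 667 nm emission intensity and signal-to-noise per printed compound spot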
Albumin (Bos taurus), sequence (P02769 whole entry, looked up): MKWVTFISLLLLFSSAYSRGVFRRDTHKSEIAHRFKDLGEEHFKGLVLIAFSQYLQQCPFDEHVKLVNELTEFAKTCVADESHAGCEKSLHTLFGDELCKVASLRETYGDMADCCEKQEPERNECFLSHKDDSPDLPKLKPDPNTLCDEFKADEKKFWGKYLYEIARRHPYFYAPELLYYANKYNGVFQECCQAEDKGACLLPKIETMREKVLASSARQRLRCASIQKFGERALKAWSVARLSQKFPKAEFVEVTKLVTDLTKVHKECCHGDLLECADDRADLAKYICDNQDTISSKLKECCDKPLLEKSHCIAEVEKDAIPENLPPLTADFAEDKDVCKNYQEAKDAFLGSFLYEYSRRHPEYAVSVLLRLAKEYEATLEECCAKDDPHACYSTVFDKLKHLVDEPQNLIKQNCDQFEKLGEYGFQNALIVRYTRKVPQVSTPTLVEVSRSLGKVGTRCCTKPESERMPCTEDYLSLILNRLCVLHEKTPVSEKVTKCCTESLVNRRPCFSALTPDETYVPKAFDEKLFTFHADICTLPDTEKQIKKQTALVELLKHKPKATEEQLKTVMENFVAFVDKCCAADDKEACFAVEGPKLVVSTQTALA

[1] = probe aXIP binding to arrayed compounds – biochemical, NeuroSMM set, 635/667 nm fluorescence, primary screen (AID 1119); conditions: small-molecule microarray, higher = more signal, called active from +8 up or from −8 down;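 note: probe is the protein aXip251-270 applied at 1 µg/mL to compound-printed slides; binding of probe to printed compounds measured as 667 nm fluorescence plus signal to noise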
[2] = probe aNOTCH3 binding on compound microarray – biochemical, small-molecule microarray, 635/667 nm fluorescence, primary screen (AID 1120); conditions: higher = more signal;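 note: probe is a biotin-tagged antibody raised against NOTCH3 rather than NOTCH3 protein; score merges spot fluorescence near 667 nm with spot signal to noise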
[3] = probe aNOTCH2 binding on compound microarray – biochemical, small-molecule microarray, 635/667 nm fluorescence, primary screen (AID 1121); conditions: higher = more signal;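 note: score merges feature fluorescence read at 667 nm with its signal to noise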
[4] = biological target: Carbonic anhydrase 2 (Homo sapiens) (UniProt P00918); assay: compounds binding carbonic anhydrase 2 – biochemical, small-molecule microarray, Alexa647-labelled CAII, profiling panel (AID 1122); conditions: CAII-A647 binding fluorescence, higher = more signal
[5] = COS7 lysate on small-molecule microarray, probe aHis, 635 nm (AID 1123); conditions: COS7 cell lysate, fluorescence, higher = more signal;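 note: z-score combines 667nm fluorescence intensity with signal-to-noise per printed compound spot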
[6] = probe aLAP1 signal on lysate-treated microarray – cell lysate, small-molecule microarray, COS7 lysate, primary screen (AID 1124); conditions: probe aLAP1, fluorescence, higher = more signal;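 note: lysate comes from COS7 cells expressing LAP1 and is applied at 0.3 µg/mL; score merges spot fluorescence near 667 nm with signal-to-noise over triplicate slides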
Sam68 (KHDRBS1) = assay: compounds binding KHDRBS1 protein – biochemical, small-molecule microarray, 635 nm fluorescence, primary screen (AID 1125); conditions: higher = more signal;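 note: score merges 667 nm channel intensity with signal to noise over triplicate slides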
[7] = test system: Chordin-like protein 2 (CHRDL2); assay: compounds binding chordin-like 2 – biochemical, small-molecule microarray, 635 nm fluorescence, primary screen (AID 1126); conditions: fluorescence 635 nm, higher = more signal;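 note: printed compound slides probed with Chrdl2 protein at 4 µg/mL for 1 h at 4 C; score merges 667 nm emission intensity with signal to noise over three replicate slides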
[8] = biological target: Concanavalin-A (Canavalia ensiformis) (UniProt P02866); assay: compounds binding concanavalin A lectin – biochemical, small-molecule microarray, Alexa647 label, 635 nm, artefact control for SMM control protein annotation, primary screen (AID 1127); conditions: ConA-A647 binding fluorescence, higher = more signal;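 note: z combines 667 nm emission intensity with signal-to-noise across three replicate slides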
Concanavalin-A (Canavalia ensiformis), sequence (P02866 whole entry, looked up): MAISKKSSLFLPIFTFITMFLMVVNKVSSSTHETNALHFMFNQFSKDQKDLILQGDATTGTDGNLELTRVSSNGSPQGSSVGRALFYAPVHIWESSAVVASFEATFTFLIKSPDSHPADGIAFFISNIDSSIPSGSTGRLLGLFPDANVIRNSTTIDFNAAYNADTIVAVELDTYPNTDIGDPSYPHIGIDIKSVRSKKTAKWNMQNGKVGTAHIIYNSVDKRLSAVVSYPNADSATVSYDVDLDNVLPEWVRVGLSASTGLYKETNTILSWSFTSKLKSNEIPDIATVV

[9] = compounds binding Alexa647 anti-His antibody – biochemical, small-molecule microarray, 635 nm fluorescence, artefact control for SMM control protein annotation, primary screen (AID 1128); conditions: higher = more signal;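 note: score merges feature fluorescence with signal-to-noise for each printed compound spot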
[10] = test system: Human papillomavirus type 1a E7 protein (residues 1-88); assay: HPV1a E7 small-molecule binders, primary screen, biochemical, small-molecule microarray, residues 1-88, 635 nm (AID 1129); conditions: small-molecule microarray binding, fluorescence 635 nm; higher = more signal
[11] = biological target: Focal adhesion kinase 1 (Homo sapiens) (UniProt Q05397); assay: PTK2 protein binding on printed compound slides – biochemical, small-molecule microarray, 635/667 nm fluorescence, BSA, DTT, primary screen (AID 1130); conditions: 635 nm fluorescence, higher = more signal;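 note: composite of spot emission at 667 nm and signal to noise over triplicate slides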
Focal adhesion kinase 1 (Homo sapiens), sequence (Q05397 whole entry, looked up): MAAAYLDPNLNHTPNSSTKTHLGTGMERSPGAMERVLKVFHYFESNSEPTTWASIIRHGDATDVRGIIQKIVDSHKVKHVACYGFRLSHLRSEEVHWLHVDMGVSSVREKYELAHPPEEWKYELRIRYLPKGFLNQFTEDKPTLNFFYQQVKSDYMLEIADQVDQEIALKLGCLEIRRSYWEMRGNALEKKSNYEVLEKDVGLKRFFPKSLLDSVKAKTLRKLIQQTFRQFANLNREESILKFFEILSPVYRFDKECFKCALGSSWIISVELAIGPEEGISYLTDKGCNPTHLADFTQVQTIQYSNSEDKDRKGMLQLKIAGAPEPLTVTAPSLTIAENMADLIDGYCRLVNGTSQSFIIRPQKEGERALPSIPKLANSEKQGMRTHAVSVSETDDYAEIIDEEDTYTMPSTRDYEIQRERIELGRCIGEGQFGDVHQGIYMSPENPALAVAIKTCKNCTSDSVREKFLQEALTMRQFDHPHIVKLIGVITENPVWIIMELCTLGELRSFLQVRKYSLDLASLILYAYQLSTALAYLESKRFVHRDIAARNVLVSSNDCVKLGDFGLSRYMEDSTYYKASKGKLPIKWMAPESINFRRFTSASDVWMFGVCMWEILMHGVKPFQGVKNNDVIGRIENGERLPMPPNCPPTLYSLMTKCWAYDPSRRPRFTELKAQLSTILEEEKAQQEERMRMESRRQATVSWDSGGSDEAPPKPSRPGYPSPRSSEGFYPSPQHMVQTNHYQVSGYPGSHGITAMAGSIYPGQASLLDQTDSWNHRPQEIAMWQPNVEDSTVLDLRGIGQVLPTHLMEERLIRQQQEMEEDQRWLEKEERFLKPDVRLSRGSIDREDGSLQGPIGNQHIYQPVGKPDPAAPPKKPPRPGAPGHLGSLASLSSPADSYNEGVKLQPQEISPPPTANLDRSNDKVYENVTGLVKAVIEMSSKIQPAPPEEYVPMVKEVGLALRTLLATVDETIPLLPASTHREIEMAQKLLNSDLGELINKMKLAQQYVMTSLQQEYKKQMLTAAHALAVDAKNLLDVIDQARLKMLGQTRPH

[12] = test system: Fibrinogen (Alexa647-labelled); assay: Alexa647-fibrinogen binding to printed small molecules – biochemical, small-molecule microarray, 635/667 nm fluorescence, artefact control for SMM control-protein annotation, profiling panel (AID 1131); conditions: fibrinogen-A647 binding fluorescence, higher = more signal;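 note: z-score merges 667 nm fluorescence with per-spot signal-to-noise over triplicate slides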
[13] = biological target: Follistatin (Homo sapiens) (UniProt P19883); assay: FST protein binding to printed compounds – biochemical, small-molecule microarray, 635/667 nm fluorescence, primary screen (AID 1132); conditions: 635 nm fluorescence, higher = more signal
Follistatin (Homo sapiens), sequence (P19883 whole entry, looked up): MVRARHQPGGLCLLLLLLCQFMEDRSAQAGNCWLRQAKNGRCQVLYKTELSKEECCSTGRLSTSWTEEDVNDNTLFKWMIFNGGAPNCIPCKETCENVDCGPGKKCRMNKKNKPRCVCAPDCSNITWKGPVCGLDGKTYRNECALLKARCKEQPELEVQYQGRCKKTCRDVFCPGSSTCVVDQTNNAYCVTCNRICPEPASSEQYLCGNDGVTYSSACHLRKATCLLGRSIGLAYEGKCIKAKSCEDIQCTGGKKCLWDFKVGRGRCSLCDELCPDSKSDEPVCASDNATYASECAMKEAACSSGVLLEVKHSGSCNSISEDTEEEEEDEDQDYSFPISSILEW

[14] = biological target: Fibroblast growth factor 2 (Homo sapiens) (UniProt P09038); assay: basic fibroblast growth factor binding to printed compounds – biochemical, small-molecule microarray, 635/667 nm fluorescence, primary screen (AID 1133); conditions: FGF2, fluorescence 635/667, higher = more signal
Fibroblast growth factor 2 (Homo sapiens), sequence (P09038 whole entry, looked up): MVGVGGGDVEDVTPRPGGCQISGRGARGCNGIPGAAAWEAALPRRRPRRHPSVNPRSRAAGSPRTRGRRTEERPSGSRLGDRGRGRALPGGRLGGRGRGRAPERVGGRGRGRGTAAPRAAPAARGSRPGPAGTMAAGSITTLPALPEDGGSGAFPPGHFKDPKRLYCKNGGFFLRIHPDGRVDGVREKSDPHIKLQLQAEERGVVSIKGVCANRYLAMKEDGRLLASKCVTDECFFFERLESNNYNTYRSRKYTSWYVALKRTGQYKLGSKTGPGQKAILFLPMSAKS

[15] = JC-1 mitochondrial potential readout, lung cancer cells – cell-based, A549, JC-1 fluorescence, basal, 24 h, 100 nL, profiling panel (AID 1138); conditions: higher = more signal;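 note: A549 lung adenocarcinoma cells under basal conditions with no added stimulus; test concentration not given here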
Lefty1 = Lefty1 protein binding to printed compounds – biochemical, small-molecule microarray, 635/667 nm fluorescence, primary screen (AID 1139); conditions: fluorescence 635/667, higher = more signal
[16] = test system: wheat germ agglutinin (Triticum aestivum), Alexa647-labelled; assay: Alexa647-WGA lectin binding to printed small molecules – biochemical, small-molecule microarray, 635/667 nm fluorescence, artefact control for SMM control-protein annotation, profiling panel (AID 1140); conditions: WGA-A647 binding, 635 nm fluorescence, higher = more signal;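 note: score merges 667 nm feature emission with signal to noise over triplicate slides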
[17] = biological target: Luciferin 4-monooxygenase (Photinus pyralis) (UniProt P08659); assay: inhibition of purified Photinus pyralis luciferase – biochemical, luminescence, purified enzyme, 2006 set, primary screen (AID 1141); conditions: purified firefly luciferase, SteadyGlo luminescence, 30 min; higher = more signal, called active from +8 up or from −8 down;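 note: cell-free assay with purified firefly luciferase at 100 ng per well in PBS; test concentration not given here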
Luciferin 4-monooxygenase (Photinus pyralis), sequence (P08659 whole entry, looked up): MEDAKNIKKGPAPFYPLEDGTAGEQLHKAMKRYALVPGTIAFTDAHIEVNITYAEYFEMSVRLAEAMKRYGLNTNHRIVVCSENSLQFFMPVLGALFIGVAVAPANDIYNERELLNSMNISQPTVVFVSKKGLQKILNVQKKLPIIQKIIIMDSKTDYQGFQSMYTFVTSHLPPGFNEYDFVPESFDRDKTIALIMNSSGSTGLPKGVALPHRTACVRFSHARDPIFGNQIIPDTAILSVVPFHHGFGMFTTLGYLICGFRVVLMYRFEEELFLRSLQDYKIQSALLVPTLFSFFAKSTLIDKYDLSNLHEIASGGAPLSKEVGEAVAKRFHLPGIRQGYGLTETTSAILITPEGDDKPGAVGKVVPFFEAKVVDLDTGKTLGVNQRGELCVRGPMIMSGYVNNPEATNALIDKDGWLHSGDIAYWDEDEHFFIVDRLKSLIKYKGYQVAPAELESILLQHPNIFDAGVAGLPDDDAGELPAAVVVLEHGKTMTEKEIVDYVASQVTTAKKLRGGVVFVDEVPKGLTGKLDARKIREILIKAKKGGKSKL

| SMILES | composite z-score (Albumin (Bos taurus)) | composite Z-score [1] | composite z-score [2] | composite z-score [3] | composite z-score [4] | composite z-score [5] | composite z-score [6] | composite z-score (Sam68 (KHDRBS1)) | composite z-score [7] | composite z-score [8] | composite z-score [9] | composite z-score [10] | composite z-score [11] | composite z-score [12] | composite z-score [13] | composite z-score [14] | z-score [15] | composite z-score (Lefty1) | composite z-score [16] | z-score [17] |
| --- | --- | --- | --- | --- | --- | --- | --- | --- | --- | --- | --- | --- | --- | --- | --- | --- | --- | --- | --- | --- |
| Cc1cc2c(nc1C)CCCCN2CC(C)ON=C1[C@H]2CCn3c(=O)n(-c4ccccc4)c(=O)n3[C@H]2[C@H](O)[C@@H]2O[C@H]12 (stereo not given in full) | 0.762 | -0.343 (inactive) | 0.0562 | -0.117 | 0.435 | 0.812 | 0.0072 | 0.573 | 0.373 | -0.765 | 0.761 | -0.0951 | -0.0065 | 0.7 | 0.7 | 0.875 | -0.196 | 1.31 | 1 | -0.661 (inactive) |
| O=C1[C@H]2[C@H]3[C@H](O)[C@H](O)CC(=NOCc4ccccc4)[C@@H]3CC[C@H]2C(=O)N1C[C@@H]1CCCO1 | 0.0904 | -0.207 (inactive) | -0.187 | -0.0621 | -0.026 | 0.369 | 0.279 | -0.361 | 0.332 | 0.603 | -0.016 | -0.182 | 0.205 | 0.237 | -0.0829 | 0.0592 | -0.485 | -0.0955 | -0.396 | 0.903 (inactive) |
| CO[C@H]1COC(=O)[C@@H](C)COC(=O)[C@H](C)NC(=O)CC=C[C@H]1C | -0.859 | 0.111 (inactive) | -0.038 | -0.0907 | -0.328 | -0.866 | -0.225 | 0.486 | 1.27 | -0.99 | -0.79 | -0.764 | -0.113 | -0.47 | 1.31 | 0.871 | 0.853 | 1.58 | -0.379 | -0.185 (inactive) |
| COC(=O)[C@H]1[C@@H](O)[C@@]2(O)c3ccccc3O[C@@]2(c2ccccc2)[C@@H]1c1ccccc1 | -0.642 | 1.97 (inactive) | -0.1 | -0.133 | 0.18 | 0.19 | -0.221 | -0.926 | 0.14 | -0.246 | 0.434 | 0.0845 | -0.257 | -0.842 | 0.101 | 0.352 | 0.266 | 0.285 | 1.01 | 0.487 (inactive) |
| CO[C@H]1COC(=O)CC=C[C@@H](C)[C@H](NS(=O)(=O)c2ccc(C)cc2)COC(=O)CCC[C@@H]1C | -0.48 | -0.483 (inactive) | -0.0711 | -0.11 | -0.312 | -0.42 | 0.303 | 0.515 | 1.23 | -0.0177 | 0.167 | -0.21 | 0.193 | 0.19 | 0.785 | 0.579 | -1.07 | 0.962 | -0.0807 | 1.03 (inactive) |
| CCOC(=O)[C@H](CC(C)C)NC(=O)CCC1CC(OC(=O)NCc2ccc3c(c2)OCO3)CC2(CCCC(COC(=O)NCC3CCCCC3)O2)O1 (stereo not given in full) | 0.235 | 0.189 (inactive) | 0.31 | -0.207 | 0.368 | 0.636 | 0.244 | 1.32 | 0.567 | 0.512 | 1.18 | 0.939 | -0.217 | -0.195 | 1.18 | 0.928 | 0.0853 | 1.63 | 0.584 | 0.885 (inactive) |
| C[C@@H]1CC[C@H]2C(=O)O[C@@H](COc3ccc(C(C)(C)C)cc3)CN2[C@@H]1c1ccc(Br)cc1 | 0.0192 | -0.695 (inactive) | -0.21 | -0.14 | -0.408 | -0.0056 | -0.239 | -0.558 | -0.614 | -0.619 | 2.71 | -0.741 | 0.225 | 0.172 | -0.0473 | -0.62 | 0.841 | -0.255 | -0.383 | -0.864 (inactive) |
| CCOC(=O)[C@H](CC(C)C)NC(=O)CCC1CC(OC(=O)NCc2cccc3ccccc23)CC2(CCCC(COC(=O)NCCOc3ccccc3)O2)O1 (stereo not given in full) | 0.496 | -0.309 (inactive) | -0.0048 | 0.0174 | 0.533 | 0.684 | 0.27 | 1.32 | 0.412 | 1.06 | 0.907 | 1.15 | 0.0968 | 0.959 | 0.776 | 0.373 | 1.07 | 0.741 | 0.537 | 0.546 (inactive) |
| CCCNC(=O)OC[C@H]1O[C@H](CCON=C(C)C)C=C[C@@H]1Oc1ccc(OC)cc1 | 0.317 | -0.0154 (inactive) | 0.154 | -0.0877 | 0.0464 | 0.857 | -0.384 | -0.209 | -0.186 | 0.853 | 1.82 | -0.124 | 0.105 | 0.448 | -0.132 | -0.245 | -0.218 | 0.0114 | -0.0321 | -0.129 (inactive) |
| O=C(NN=C1C[C@@H](O)[C@@H](O)[C@@H]2[C@@H]3C(=O)N(C[C@@H]4CCCO4)C(=O)[C@@H]3CC[C@H]12)OCc1ccccc1 | 0.534 | 0.42 (inactive) | 0.0522 | -0.0081 | -0.273 | 0.109 | -0.0716 | -0.534 | -0.187 | 0.305 | -0.0516 | 0.0327 | -0.147 | 0.271 | -0.606 | -0.183 | -0.0539 | -0.793 | 0.717 | 0.304 (inactive) |
| O=C(NN=C1C[C@@H](O)[C@@H](O)[C@@H]2[C@@H]3C(=O)N(C[C@@H]4CCCO4)C(=O)[C@@H]3CC[C@@H]12)OCc1ccccc1 | 0.103 | 0.008 (inactive) | -0.0647 | -0.16 | -0.275 | -0.12 | 0.373 | 0.794 | 0.909 | -0.18 | -0.391 | -0.645 | -0.345 | -0.545 | 0.5 | 0.23 | 0.49 | 0.305 | -0.248 | -0.827 (inactive) |
| COC(=O)[C@@H]1CC[C@H](C)[C@@H](c2ccc(C)cc2)N1C(=O)c1ccc(C=NO[C@@H]2O[C@H](COC(C)=O)[C@@H](OC(C)=O)[C@H](OC(C)=O)[C@H]2OC(C)=O)cc1 | 0.322 | 0.265 (inactive) | -0.217 | -0.0596 | -0.0477 | 0.234 | 0.116 | 1.05 | 0.452 | 1.01 | 2.08 | 0.68 | -0.169 | 0.926 | 0.551 | 0.336 | 0.0992 | 1.06 | 0.347 | 0.945 (inactive) |
| C#CCCCON=C1C[C@@H](O)[C@@H](O)[C@@H]2[C@@H]3C(=O)N(CCC(=O)OCC)C(=O)[C@@H]3CC[C@H]12 | 0.356 | 0.269 (inactive) | -0.042 | -0.0837 | 0.222 | 0.769 | 0.613 | 1.32 | 0.247 | 1.07 | 0.997 | 0.929 | -0.0834 | 0.375 | 1.06 | 0.613 | 0.317 | 0.861 | 0.101 | -0.891 (inactive) |
| C[n+]1ccc(-c2ccc(CO)cc2)cc1 | -0.619 | 2.7 (inactive) | -0.0377 | -0.157 | 0.68 | -0.702 | 0.372 | 0.364 | 1.54 | 1.11 | 0.658 | -0.676 | -0.332 | -0.168 | 1.55 | 1.35 | -0.666 | 1.61 | 1.48 | -0.288 (inactive) |
| CC(C)CON=C1C[C@@H](O)[C@@H](O)[C@@H]2[C@@H]3C(=O)N(C[C@@H]4CCCO4)C(=O)[C@@H]3CC[C@@H]12 | 0.268 | 0.223 (inactive) | -0.0967 | -0.14 | 0.165 | 0.421 | 0.419 | 0.12 | -0.39 | -0.339 | 0.0488 | -0.0845 | 0.348 | 0.222 | -0.341 | -0.0796 | 0.221 | -0.399 | 0.561 | 0.141 (inactive) |
| CCCNC(=O)OC[C@H]1O[C@H](CCON=Cc2ccc(C(=O)N3[C@H](c4ccc(C)cc4)[C@@H](C)CC[C@H]3C(=O)OC)cc2)C=C[C@@H]1Oc1ccc(OC)cc1 | 0.315 | 0.0856 (inactive) | -0.321 | -0.172 | -0.0309 | 0.526 | 0.735 | 1.08 | 0.274 | 0.279 | 1.77 | 0.838 | 0.315 | 0.88 | 0.277 | 0.666 | -0.195 | 0.58 | 0.236 | 0.407 (inactive) |
